Results filed as inconclusive are left out. Activity calls are given as the source filed them. Calls follow the shape of the dose curve; as a rule, active = well fitted inhibition curve with a large enough effect; inconclusive = small, poorly fitted or top-dose-only effect; inactive = no such curve, though single readings can be large or run the other way.
Potency is read from the fitted curve at half-maximal effect.

This assay is described as follows: InCell qHTS Assay for Inhibitors of the mTORC1 Signaling Pathway in MEF (Tsc2-/-, p53-/-) Cells: Hit Validation.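 Also: phospho-S6 Ser235/236 signal normalized to propidium iodide cell count per well; nearly all actives have a fitted effect of over 75% in size.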 To be noted: phospho-rpS6 immunofluorescence, 24 h; activity change, negative = inhibition: at 38.3 µM (top of the series). Background: In qHTS, concentration-response curves come from the screen itself.
On to `Cc1ccc(C(=O)CC2(O)C(=O)N(Cc3ccccc3F)c3ccccc32)cc1` (stereo unspecified), for which the activity change, negative = inhibition is -100%.

In the case of `CCc1ccc(-c2nc(CSCC(=O)NCc3ccc(C)cc3)c(C)o2)cc1`, the activity change, negative = inhibition was -100%. As for `COc1ccc(CCN2C(=O)c3[nH]nc(-c4ccccc4O)c3C2c2cccc(OC)c2)cc1` (stereo unspecified), the activity change, negative = inhibition was -28.2%. On to `CC(C)c1ccc(C2Sc3ccccc3NC3=C2C(=O)c2ccccc23)cc1` (stereo unspecified), for which the activity change, negative = inhibition was -100%. Still for that read-out and setting: the value for `O=C(c1ccc(CS(=O)c2ccccc2Cl)o1)N1CCN(c2cccc(C(F)(F)F)c2)CC1` (stereo unspecified) was -28.2%; that for `CCOc1ccc(CCNC(=O)CCc2c(C)nc3cc(-c4ccccc4OC)nn3c2C)cc1` was -100%; that for `Cc1ccc(S(=O)(=O)c2nnn3c2nc(NCc2cccs2)c2sccc23)cc1` was -100%.

For `CC(=O)C1=C(c2ccc(Cl)c(Cl)c2)N(C(C)=O)n2c(C)nnc2S1`, the Potency is 7.36 µM (active). In the case of `COC(=O)c1ccccc1NC(=O)CSc1n[nH]c(CC(C)C)n1`, the activity change, negative = inhibition was -100%.

Turning to `CCn1c(=N)n(CCOc2ccc(Br)cc2)c2ccccc21`, the Potency is 14.7 µM (active). For the molecule `CC(=O)Nc1cccc(NC(=O)C(=O)NCCc2sc(-c3ccccc3)nc2C)c1`, the activity change, negative = inhibition is -9.58%. On to `COc1ccccc1C(=O)Nc1ccc2nc(N3CCC(C)CC3)cc(C)c2c1`, for which the activity change, negative = inhibition was -100%.

On to `Cc1ccc(CN(Cc2cccn2-c2nnc(N3CCCC3=O)s2)C(=O)Nc2ccccc2C(F)(F)F)cc1`, for which the activity change, negative = inhibition was -100%. With `COc1ccc(OC)c(NC(=O)c2nnn(CC(=O)Nc3ccc(C(C)C)cc3)c2N)c1`, the activity change, negative = inhibition was -100%. Consider `CCOCc1cc(CN2CCN(c3ccccc3OC)CC2)c(O)c2ncccc12`, for which the Potency was 2.07 µM (active). As for `Cc1ccc(C)c(S(=O)(=O)NCC(c2ccco2)S(=O)(=O)c2ccc(F)cc2)c1` (stereo unspecified), the activity change, negative = inhibition was -100%. Still for that read-out and setting: the same measure for `CC(C)(C)c1ccc(C2NC(=O)c3n[nH]c(-c4cccs4)c32)cc1` (stereo unspecified): -100%.

With `CC(C)(C)C(=O)Nc1ccc(-c2nc3ccc(NC(=O)C(C)(C)C)cc3[nH]2)cc1`, the activity change, negative = inhibition is -27%. Same read-out and setting: the same measure for `CC(CNC(=O)c1ccc(Nc2nc3ccccc3n3nnnc23)cc1)c1ccccc1` (stereo unspecified): -100%; for `COc1ccc(OCC(=O)Nc2ccc3nn(-c4ccc(OC)cc4)nc3c2)cc1`: -100%; for `O=C(NC1CCCCC1)/C(=C/c1ccc(Cl)cc1)NC(=O)c1ccccc1`: -22.5%.
